Assay results as given in PubChem BioAssay (NCATS).
Results filed as inconclusive are left out. The source made the active and inactive calls. The call rests on the fitted dose curve; in most records, active means well fitted curve in the direction sought with a large enough effect; inconclusive means small, poorly fitted or top-dose-only effect, or another doubt; inactive means no such curve, though single readings can be large; an effect the other way counts as inactive or inconclusive.

Columns and labels:
[1] = qHTS to identify inhibitors of the type 1 interferon - major histocompatibility complex class I in skeletal muscle: primary screen against the NCATS Pharmaceutical Collection (AID 1347407); details: human skeletal muscle cells, IFN-b-induced MHC-I HiBiT luminescence, 24 h; series mostly up to 45.9 µM;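 further: luminescence of HiBiT knocked into endogenous HLA-B as interferon-induced MHC class I level; on the % scale 0 is the no-effect control and ±100 the full control effect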
In short: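 A qHTS format is used: 8-point, 1:5 compound series with 46 uM top final concentration, applied alongside 4 ng/ml IFN-beta to HLA-B*08:01-HiBiT knock-in myoblasts. Luminescence is measured after 24 h treatment.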

[2] = biological target: Protein phosphatase 1D (Homo sapiens) (UniProt O15297); assay: RapidFire Mass Spectrometry qHTS Assay for Modulators of WT P53-Induced Phosphatase 1 (WIP1) (AID 1347424); details: WIP1 dephosphorylation of phosphopeptide, RapidFire MS; series mostly up to 63 µM;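 further: amount of dephosphorylated VEPPL-S-QETFS peptide product formed by WIP1; plate controls were DMSO wells for no effect and GSK830371 inhibitor control at 10 µM for full effect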
In short: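 WIP1 (10 nM final) was preincubated 1 h at room temperature with compounds in Tris-HCl pH 7.5, 30 mM MgCl2, TCEP, EGTA, BSA; 2 uM VEPPL-pS-QETFS phosphopeptide was added for 5 min, quenched with formic acid, and dephosphorylated product quantified by RapidFire MS.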

[3] = Primary qHTS for inhibitors of La Crosse Virus (LACV) - induced cell death in SH-SY5Y cells (AID 1508616); details: SH-SY5Y LACV cytopathicity rescue, ATP luminescence, 6 d; series mostly up to 4.29 µM;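 further: top concentration of the series differs between compounds; 0% = infected DMSO wells and 100% = uninfected DMSO wells; higher means more rescue of cells from virus-induced death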
In short: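 SH-SY5Y cells (6000/well) plated 24 h, then given compounds by pin transfer and LACV at 0.01 MOI for 6 days at 37C. Viability measured by ATPLite luminescence, normalized to infected DMSO and uninfected DMSO.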

[4] = biological target: Calcium and integrin-binding protein 1 (Homo sapiens) (UniProt Q99828); assay: Primary qHTS for Identification of Calcium Integrin Binding Protein 1 (CIB1) Competitor (AID 1508620); details: CIB1-GST / FITC-alphaIIb peptide fluorescence polarization; series mostly up to 114 µM;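 further: GST tagged CIB1 binding a fluorescein labelled alphaIIb integrin peptide tracer; top concentration of the series differs between compounds; on the % scale 0 is the no-effect control and ±100 the full control effect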
In short: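 Fluorescence polarization competition: CIB1-GST (1 uM final) preincubated with compound 15 min at room temperature, then FITC-labeled alphaIIb peptide (100 nM final) added for another 15 min. Polarization read at Ex 480/Em 540.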

[5] = biological target: Protein phosphatase 1D (Homo sapiens) (UniProt O15297); assay: Rhodamine-PBP qHTS Assay for Modulators of WT P53-Induced Phosphatase 1 (WIP1) (AID 1347425); details: recombinant WIP1, Rhodamine-PBP phosphate fluorescence, real-time; series mostly up to 57.5 µM; further: % of control where 0% means no effect
In short: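 Steps: enzyme with Rh-PBP sensor and compounds, room-temperature incubation of 1 hr, baseline read, addition of VEPPL-pS-QETFS (10 uM final), kinetic fluorescence reads at 525/598 nm. Activity equals final minus baseline signal.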

[6] = Counterscreen qHTS for small molecule stabilizers of the endoplasmic reticulum resident proteome: GLuc-NoTag assay (AID 1508627); details: Gaussia luciferase NoTag secretion counterscreen, luminescence, thapsigargin 100 nM for final 4 h; series mostly up to 76.4 µM;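 further: SH-SY5Y cells given compound then 100 nM thapsigargin to empty ER calcium; 0% = thapsigargin alone and -100% = DMSO vehicle control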
In short: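 SH-SY5Y cells stably expressing constitutively secreted GLuc (no SERCaMP tag) were pre-incubated 5 h, treated with compound for 19 h, then 100 nM thapsigargin for 4 h at 37C; medium GLuc read by coelenterazine luminescence.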

[7] = Confirmatory qHTS for small molecule stabilizers of the endoplasmic reticulum resident proteome: Secreted ER Calcium Modulated Protein (SERCaMP) assay (AID 1508628); details: SERCaMP secreted luciferase ER calcium/proteostasis reporter; series mostly up to 76.3 µM; further: nearly all actives have a fitted effect of over 40% in size; further: potency means the concentration at half of the fitted maximal effect
In short: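 SH-SY5Y cells stably expressing GLuc-SERCaMP, treated 16 h with compound (primary 1.53, 7.67, 38.3 uM; confirmation 11 concentrations, up to 76.6 uM), then 100 nM thapsigargin for 4 h. Secreted Gaussia luciferase in medium read by coelenterazine luminescence.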

[8] = Cell Viability qHTS for small molecule stabilizers of the endoplasmic reticulum resident proteome (AID 1508629); details: cell viability counter-screen, 100 nM thapsigargin for final 4 h;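 further: human SH-SY5Y neuroblastoma cells carrying the GLuc-SERCaMP reporter; compound exposure about 46 h in total before the viability read; on the % scale 0 is the no-effect control and ±100 the full control effect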
[9] = qHTS to identify inhibitors of the type 1 interferon - major histocompatibility complex class I in skeletal muscle: primary screen against the NCATS Mechanism Interrogation Plate v5.0 (MIPE) Libary (AID 1347411); details: iHSKM cells + IFN-b, HiBiT-tagged MHC-I luminescence, 24 h; series mostly up to 45.8 µM;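 further: plate controls were vehicle for no effect and reference inhibitor for full effect; nearly all actives have a fitted effect of over 65% in size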
In short: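 Immortalized human myoblasts (C25cl48) with HiBit knocked into endogenous HLA-B*08:01 were stimulated with 4 ng/ml IFN-beta and given compounds in 11-point 1:3 titration from 46 uM. After 24 h at 37 C, lytic HiBiT luminescence was read.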

[10] = qHTS for inhibitors of adenylyl cyclases using a fission yeast platform: a pilot screen against the NCATS LOPAC library (AID 1347410);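 further: plate controls were DMSO vehicle for no effect and DPI positive control for full effect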; details: S. pombe CHP2027, fbp1-GFP fluorescence, 18 h, yeast expressing mammalian AC9 and human GNAS; series mostly up to 57.5 µM
In short: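 Inhibition of GNAS-stimulated AC9 activity in S. pombe was inferred from derepression of a PKA-repressed fbp1-GFP reporter, measured as cytometric fluorescence after 18 h at 30C with compounds at up to 57 µM.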

[11] = Validation qHTS assay for inhibitors of Activation Induced Cytidine Deaminase (AID): UDG Counterscreen signal (AID 1347427); details: biochemical UDG counterscreen, fluorescence signal; series mostly up to 115 µM; further: 0% is about no effect
In short: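 Counterscreen read of UDG activity (2 U/mL, 4/3x) in the FRET deamination format with AID (1 uM, 4/3x), DJC20/DJC23 substrates (250 nM, 4x), 4 h at room temperature. NaOH stop, fluorescence at 560 ex/665 em.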

[12] = biological target: Single-stranded DNA cytosine deaminase (Homo sapiens) (UniProt Q9GZX7); assay: Validation qHTS assay for inhibitors of Activation Induced Cytidine Deaminase (AID): AID signal (AID 1347429); details: Recombinant AID, FRET ssDNA deamination with UDG, fluorescence; series mostly up to 115 µM; further: on the % scale 0 is the no-effect control and ±100 the full control effect
In short: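 FRET deamination assay: 1 uM AID (4/3x stock) with UDG, compound up to 114 uM, then 250 nM DJC20/DJC23 substrate (4x stock) for 4 hr at room temperature. NaOH added, 30 min; fluorescence read 540/590 nm.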

[13] = biological target: Calcium and integrin-binding protein 1 (Homo sapiens) (UniProt Q99828); assay: Validation qHTS for Identification of Calcium Integrin Binding protein 1 (CIB1) Competitor (AID 1508618); details: CIB1-GST / FITC-alphaIIb peptide fluorescence polarization; series mostly up to 114 µM; further: on the % scale 0 is the no-effect control and ±100 the full control effect
In short: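 In this qHTS validation, the LOPAC set (up to 114 uM) was tested for blocking CIB1 binding to a fluorescein-tagged alphaIIb peptide, with FP detection at 480/540 nm.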

Calcium and integrin-binding protein 1 (Homo sapiens), sequence (Q99828 whole entry, looked up): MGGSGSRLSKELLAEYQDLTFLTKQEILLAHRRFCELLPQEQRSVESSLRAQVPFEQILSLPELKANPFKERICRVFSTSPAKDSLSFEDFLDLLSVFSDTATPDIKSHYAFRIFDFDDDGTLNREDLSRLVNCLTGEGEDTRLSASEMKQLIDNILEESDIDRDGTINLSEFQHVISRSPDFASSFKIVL
Protein phosphatase 1D (Homo sapiens), sequence (O15297 whole entry, looked up): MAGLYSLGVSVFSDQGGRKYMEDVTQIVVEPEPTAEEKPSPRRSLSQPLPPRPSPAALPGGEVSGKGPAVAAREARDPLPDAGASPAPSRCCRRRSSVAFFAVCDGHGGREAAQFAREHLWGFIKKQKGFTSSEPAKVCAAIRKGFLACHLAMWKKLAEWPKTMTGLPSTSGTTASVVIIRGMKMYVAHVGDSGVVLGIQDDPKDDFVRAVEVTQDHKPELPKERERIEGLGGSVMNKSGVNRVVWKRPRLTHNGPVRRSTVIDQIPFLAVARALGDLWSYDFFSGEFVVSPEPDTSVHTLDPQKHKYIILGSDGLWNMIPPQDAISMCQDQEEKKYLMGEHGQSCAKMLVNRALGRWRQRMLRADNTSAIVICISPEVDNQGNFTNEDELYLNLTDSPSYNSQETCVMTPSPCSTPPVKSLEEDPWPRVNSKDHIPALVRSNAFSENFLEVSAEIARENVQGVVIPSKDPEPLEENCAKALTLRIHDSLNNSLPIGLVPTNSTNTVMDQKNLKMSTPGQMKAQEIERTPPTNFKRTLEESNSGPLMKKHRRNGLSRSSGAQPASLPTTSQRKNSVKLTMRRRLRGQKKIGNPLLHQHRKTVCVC
Single-stranded DNA cytosine deaminase (Homo sapiens), sequence (Q9GZX7 whole entry, looked up): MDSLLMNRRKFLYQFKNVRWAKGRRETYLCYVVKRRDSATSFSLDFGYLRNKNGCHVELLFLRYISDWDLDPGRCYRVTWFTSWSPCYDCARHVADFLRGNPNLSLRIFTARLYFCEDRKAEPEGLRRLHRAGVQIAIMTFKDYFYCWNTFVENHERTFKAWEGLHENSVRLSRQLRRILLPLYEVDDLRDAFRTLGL

O=S(=O)(O)c1cc(I)c(O)c2ncccc12
inactive: Potency [1] | outcome [2] | outcome [3] | outcome [4]

Cc1cc(CC(=O)O)n(C)c1C(=O)c1ccc(Cl)cc1
inactive: Potency [1] | outcome [2] | outcome [3] | outcome [4]

C[C@@H]1CN(c2c(F)c(F)c3c(=O)c(C(=O)O)cn(C4CC4)c3c2F)C[C@H](C)N1
inactive: Potency [1] | outcome [2] | outcome [3] | outcome [4]

CCCc1c(OCCCCc2nn[nH]n2)ccc(C(C)=O)c1O
inactive: Potency [1] | outcome [5] | outcome [3]

CN1CCCCC1CCN1c2ccccc2Sc2ccc(S(C)=O)cc21 (stereo not drawn)
active: Potency [7] 12.6 µM
inactive: Potency [1] | outcome [2] | outcome [3] | outcome [4] | Potency [6] | max response [8] -1.8%

Oc1ccc(C(O)CNCCCCCCNCC(O)c2ccc(O)c(O)c2)cc1O (stereo not drawn)
inactive: Potency [1] | outcome [2] | outcome [3] | outcome [4]

[Cl][In]([Cl])[Cl]
inactive: Potency [1] | outcome [4]

CC1=C(C/C=C(\C)CCC[C@H](C)CCC[C@H](C)CCCC(C)C)C(=O)c2ccccc2C1=O
inactive: Potency [1] | outcome [2] | outcome [3] | outcome [4]

Cc1c(Cl)cccc1Nc1ccccc1C(=O)O
inactive: Potency [1] | outcome [3] | outcome [4]

O=c1[nH]c(=O)c2[nH]c(=O)[nH]c2[nH]1
inactive: activity change, negative = inhibition [2] -6.34% [at 12.6 µM] | activity change, negative = inhibition [5] 10.4% [at 11.5 µM] | activity change [3] 1.46% [at 0.858 µM]

O=c1cc[nH]c(=S)[nH]1
inactive: outcome [2] | outcome [5] | outcome [3]

CN(N=O)C(=O)N[C@@H]1[C@@H](O)[C@H](O)[C@@H](CO)O[C@@H]1O
inactive: Potency [9] | outcome [2] | outcome [5] | outcome [3] | outcome [4]

COC(=O)C1=C(C)NC(C)=C(C(=O)OC)C1c1ccccc1[N+](=O)[O-]
inactive: outcome [10] | outcome [2] | outcome [5] | Potency [11] | Potency [12] | outcome [3] | outcome [4]

CCN(CC)CCSC(=O)C(c1ccccc1)c1ccccc1
inactive: Potency [1] | outcome [2] | outcome [3] | outcome [4]

NCCNCCNCCNCCN
inactive: activity change, negative = inhibition [2] -9.15% [at 12.6 µM] | activity change, negative = inhibition [5] 12% [at 11.5 µM] | activity change [3] -4.84% [at 0.858 µM] | outcome [4]

Cc1cc(O)cc2c1O[C@](C)(CCC[C@H](C)CCC[C@H](C)CCCC(C)C)CC2
inactive: Potency [1] | outcome [2] | outcome [3] | outcome [4]

CCCCN1CCCC[C@H]1C(=O)Nc1c(C)cccc1C
inactive: Potency [1] | outcome [2] | outcome [3] | outcome [4]

OCc1cc(C(O)CNCCCCCCOCCCCc2ccccc2)ccc1O (stereo not drawn)
inactive: outcome [2] | outcome [5] | Potency [12] | outcome [3] | outcome [13]

OCC(CO)N[C@H]1C[C@](O)(CO)[C@@H](O)[C@H](O)[C@H]1O
inactive: Potency [1] | outcome [2] | outcome [3] | outcome [4]

CN1[C@@H]2CC[C@H]1CC(OC(=O)C(O)c1ccccc1)C2 (stereo partly drawn)
inactive: Potency [1] | outcome [2] | outcome [3]

CCCOC(=O)c1ccccc1
inactive: Potency [1] | outcome [2] | outcome [3] | outcome [4]

Cc1cc2nc3c(=O)[nH]c(=O)nc-3n(C[C@H](O)[C@H](O)[C@H](O)CO)c2cc1C
inactive: Potency [6] | Potency [7] | max response [8] 11.4%
